aGlu spleen mod = lysosomal alpha-glucosidase (human) modulation | P10253 | human spleen homogenate, 4-MU-alpha-glucoside fluorescence | Potency, µM (top dose mostly 79.9 µM), without a hit: at the highest dose activity change, negative = inhibition, most hits filed as inhibitors | 0.006% of 240,000 active | AID 2112;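 further: potency means the concentration at half of the fitted maximal effect; 0% = enzyme with vehicle and -100% = no enzyme basal signal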
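Human spleen homogenate (1 ug) with 4-methylumbelliferyl-alpha-D-glucopyranoside (1 mM final) in 50 mM citrate/phosphate pH 5.0, 0.01% Tween-20; 40 min at 37 C. Stopped at pH 10; 4-MU fluorescence Ex 365/Em 440 nm; AC50 by Hill fit.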
Coupling enz = inhibits coupling enzyme system, counter-screen for aldolase hits; 0.67% of 290,000 active; AID 2472; coupling enzyme system counterscreen, AmpLite Red fluorescence; activity change, negative = inhibition, % at 58.2 µM, hits read low; in the data active means activity change below about -30%
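Final compound at 57.5 uM, incubated 10 min at RT with coupling enzyme reagent (glyceraldehyde-3-phosphate), then 20 min with substrate and AmpLite Red detection. Fluorescence read at 525/598 nm; tests interference with the coupling assay, not aldolase inhibition.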
GAA glycogen = alters human alpha-glucosidase cleavage of glycogen | P10253 | recombinant GAA, glycogen substrate, Amplex Red glucose oxidase fluorescence | Potency, µM (titrated, usually from 76.4 µM), for the others: at the highest dose activity change, negative = inhibition, usual class: inhibitors | 0.38% of 300,000 active;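 further: potency means the concentration at half of the fitted maximal effect; 0% = full enzyme reaction and -100% = no-enzyme basal signal; the screen sought inhibitors and activators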
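qHTS, 1536-well; enzyme 4 nM final; cpd up to 77 uM; substrate bovine liver glycogen 30 ug; 50 mM citrate/phosphate pH 5.0, 0.01% Tween-20; 37 C, 40 min; Amplex Red detection 45 min RT; Hill fit → AC50.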
GAA inh = blocks human lysosomal alpha-glucosidase; P10253; Potency, µM (top dose mostly 76.9 µM), for the others: at the highest dose activity change, negative = inhibition, most hits filed as inhibitors; 0.005% of 200,000 active; purified human GAA, 4-MU-alpha-glucoside fluorescence;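 further: potency means the concentration at half of the fitted maximal effect; plate controls were uninhibited enzyme wells for no effect and no-enzyme background for full effect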
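qHTS format, compound range up to 77 uM. Human lysosomal enzyme at 4 nM, 400 uM 4-MU glucoside substrate, pH 5.0, 20 min room temperature; fluorescence after alkaline stop gives activity normalized to controls.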
B2AR arrestin = agonists driving beta-arrestin recruitment to human beta2-adrenergic receptor; 0.02% of 330,000 active; AID 492947; beta-arrestin recruitment to beta2AR, cell-based reporter; Potency, µM (series often up to 46.1 µM), for the others: at the top dose activation, actives largely listed as activators; P07550;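 further: potency means the concentration at half of the fitted maximal effect; 0% = DMSO controls and full agonism = EC100 isoproterenol or metaproterenol; nearly all actives have a fitted effect of over 65% in size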
Target sequence (P07550 whole entry, looked up): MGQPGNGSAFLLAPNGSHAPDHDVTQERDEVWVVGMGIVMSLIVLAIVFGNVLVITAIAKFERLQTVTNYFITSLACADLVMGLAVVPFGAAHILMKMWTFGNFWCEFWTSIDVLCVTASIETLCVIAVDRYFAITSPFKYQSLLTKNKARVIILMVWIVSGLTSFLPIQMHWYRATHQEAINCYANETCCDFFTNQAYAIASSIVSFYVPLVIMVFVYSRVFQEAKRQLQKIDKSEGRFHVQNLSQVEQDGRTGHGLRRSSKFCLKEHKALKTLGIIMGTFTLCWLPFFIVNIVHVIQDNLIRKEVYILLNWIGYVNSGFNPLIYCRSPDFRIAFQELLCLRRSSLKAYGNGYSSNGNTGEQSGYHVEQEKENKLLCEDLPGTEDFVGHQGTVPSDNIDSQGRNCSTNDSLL
Numbers without * were called inactive; ? = inconclusive; · = not tested or not shown; ! = not confirmed by another sample; [ ] = another dose, or the depositor's remark. An excerpt weighted towards active compounds, which were near 0.85% of everything screened. Unless noted, the call rests on the fitted dose curve; in most records, active means well fitted curve in the direction sought with a large enough effect; inconclusive means small, poorly fitted or top-dose-only effect, or another doubt; inactive means no such curve, though single readings can be large; an effect the other way counts as inactive or inconclusive. Unless noted, on the % scale 0 is the no-effect control and ±100 the full control effect.

SMILES | aGlu spleen mod | Coupling enz | GAA glycogen | GAA inh | B2AR arrestin
CC(=O)[C@]1(O)Cc2c(O)c3c(c(O)c2[C@@H](O[C@H]2C[C@H](N)[C@H](O)[C@H](C)O2)C1)C(=O)c1ccccc1C3=O | -11% | · | · | · | ·
COC(=O)NC(c1ccccc1)C(C(=O)OC)C(=O)OC (configuration not stated) | -13%[17.4 µM] | -31* | · | · | ·
COCCn1c(NC(=S)NC(=O)C23CC4CC(CC(C4)C2)C3)cc(=O)[nH]c1=O | 6% | 1 | -4% | · | -1%
Cc1c2cc(O)c(=O)cc-2oc2cc(O)c(O)cc12 | 4% | -54*! | ? | -4% | 0%
COCCNC(=O)NC1(C(F)(F)F)Oc2ccc(Cl)cc2O1 (configuration not stated) | -2% | 3 | -19% | -9% | 0%
Cc1cc(O)c(C)c2c1CC[C@H]1[C@H](C)C(=O)O[C@H]21 | 7% | 4 | · | · | ·
Cc1ccccc1OC1C=CC(c2ccccc2)OC1CO (configuration not stated) | 1%[17.4 µM] | -1 | · | · | ·
O=C(CSc1nc2ccccc2n1CCc1ccccc1)N1CCOCC1 | 0% | -1 | 7% | 2% | -1%
O=C(c1ccc2ncsc2c1)N1CCN(c2ccc(O)cc2)CC1 | 1% | 1 | 9.9µM* | -3% | 0%
c1csc(-c2nc(NCC3CCCO3)c3ccccc3n2)c1 (configuration not stated) | · | -1 | · | · | -1%
CCOc1cc(CNc2ccc3[nH]c(=O)[nH]c3c2)ccc1OCC(=O)NC(C)(C)C | 2% | -33* | -19% | -7% | 0%
OCCNC(=S)Nc1ccc2nsnc2c1 | -17% | -47* | -4% | -3% | 0%
CCN(CC)S(=O)(=O)c1cc([N+](=O)[O-])ccc1NNC(=O)Nc1ccccc1OC | -3% | 0 | 22µM* | 6% | 0%
O=C1C=C[C@@H](O)[C@H]2[C@@H]3C(=O)N(Cc4ccc5c(c4)OCO5)C(=O)[C@@H]3CC[C@H]12 | -1%[17.4 µM] | -1 | · | · | ·
COc1ccc(OC)c(Nc2nc(-c3sc(N)nc3C)cs2)c1 | -7% | -31* | ? | ? | 0%
COCCN1C=C2C(=O)C(C)(OC(=O)CCC(=O)OC)C(=O)C(Br)=C2C=C1c1ccc(OC)cc1 (configuration not stated) | -13%[17.4 µM] | -30* | · | · | ·
COC(=O)c1ccc(C(NC(=O)OCc2ccccc2)/C(=C/[C@@H](C)C(=O)NCc2nc3ccccc3n2C)c2cccnc2)cc1 (some centres not stated) | 3% | -5 | · | · | ·
COc1ccc(-c2ccc(N(C)C)cc2)cc1C1C2C=CCCC2(C)C(=O)N1Cc1ccccc1 (configuration not stated) | -2% | -6 | · | · | ·
Cc1cc(NC(=O)NC2(C(F)(F)F)Oc3ccc(Cl)cc3O2)no1 (configuration not stated) | -2% | 2 | 7.1µM* | -1% | 0%
Cc1cc2c(cc1Cl)C(c1ccccc1C)CC(=O)O2 (configuration not stated) | 2%[119 µM] | -1 | · | · | ·
COc1ccc2c(c1)C(c1ccc(C)cc1)CC(=O)O2 (configuration not stated) | 2%[119 µM] | 4 | · | · | ·
CSc1nc(N)c2ncn([C@H]3O[C@H](COP(=O)(O)OP(=O)(O)OP(=O)(O)O)[C@@H](O)[C@@H]3O)c2n1 | -1% | 2 | · | · | ·
O=c1c(-c2cccs2)nc2cnc(N3CCNCC3)nc2n1Cc1cccs1 | -5% | 3 | · | · | ·
Cc1ccc(-c2nc3ncccn3c2Nc2ccc3c(c2)OCO3)o1 | 3% | 1 | 10µM* | -2% | 3%
COc1cccc2c1CCc1c-2nc2ccccc2c1C(=O)O | · | -33* | 1% | · | -1%
SMILES | aGlu spleen mod | Coupling enz | GAA glycogen | GAA inh | B2AR arrestin
Nc1cccc2cnccc12 | -9% | -38* | -10% | 1% | 0%
c1ccc(-c2nc3cnccn3c2Nc2ccc3c(c2)OCCO3)cc1 | -1% | 4 | ? | -4% | 0%
O=C(NCCCO)c1ccc2nc(-c3ccco3)c(-c3ccco3)nc2c1 | -2% | -29 | -7% | -4% | 0%
O=S1(=O)C2CC3CCC2(CN1Cc1cccc(F)c1)O3 (configuration not stated) | 7% | 0 | · | · | ·
CCCCCC#CC[C@@H](O)/C=C/C=C/C=C\[C@@H](O)CCCC(=O)O | 6% | 1 | · | · | ·
O=C1Cc2ccccc2C(=O)N1OCc1ccc(Cl)cc1 | 2% | -42* | ? | -12% | 0%
Oc1ccc(CNc2cccc(F)c2F)c2cccnc12 | · | · | · | · | 0%
O=C(NC1=NCCS1)C1Cc2ccccc2CN1C(=O)c1ccccc1 (configuration not stated) | -1% | 2 | 4µM* | -10% | -2%
Cc1c(N=Cc2cccs2)c(=O)n(-c2ccccc2)n1C | 8% | 1 | 25µM* | -3% | -1%
COc1ccc(S(=O)(=O)Nc2cc3c(cc2NCc2ccccc2)n(C)c(=O)n3C)cc1 | · | · | 10µM* | · | ·
Cc1ccc(NC(=S)Nc2cccc3cnccc23)cc1 | 1% | -38* | -16% | 1% | 0%
N#Cc1cccc(NC(=O)N2CC[C@@]3(CCCN(C(=O)c4ccncc4)C3)C2)c1 | -9% | 0 | · | · | ·
CC(=O)c1ccc(NC(=O)c2ccc3nc(-c4ccco4)c(-c4ccco4)nc3c2)cc1 | -10% | -30* | 6% | -3% | 0%
O=C(/C=C/c1ccc(O)c(O)c1)OC1C(O)CC(OC(=O)/C=C/c2ccc(O)c(O)c2)(C(=O)O)CC1O (configuration not stated) | -2% | -10 | 1.8µM* | -10% | -1%
CCCCNC(=O)c1ccc(Cn2c(=S)[nH]c3c([nH]c4ccc(OC)cc43)c2=O)cc1 | -7% | 3 | -2% | 1% | 0%
CN(C)c1ccc(-c2nc3ccccn3c2Nc2ccc3c(c2)OCCO3)cc1 | · | · | 18µM* | · | ·
Cn1c(SCC(=O)c2ccc(O)c(O)c2)nnc1-c1cccs1 | 5% | 3 | ? | · | 3%
Oc1ccc(-c2nc3ncccn3c2Nc2ccc3c(c2)OCO3)cc1 | -6% | -1 | 25µM* | 5% | 0%
CCCCC(=Nc1ccc(N)cc1)C1=C(O)C(C(=O)OC)C(C)(C)CC1=O (configuration not stated) | -3% | -40* | -22% | 2% | 0%
O=C(Nc1ccccc1)Nc1ccc2ocnc2c1 | 3% | -7 | -13% | 0% | 0%
CCC1CN(C(=O)N2CCC(C(=O)NCc3ccccc3F)CC2)c2ccccc2O1 (configuration not stated) | · | · | -1%[76.3 µM] | · | ·
Nc1ccc(NC(=S)Nc2ccccc2)cc1 | -1% | 2 | 0% | -4% | 0%
COc1ccc(S(=O)(=O)Oc2ccccc2C(N)=O)cc1 | · | · | · | · | 0%
c1ccc(OCCSc2nnc3sc4ccccc4n23)cc1 | -4% | -39* | 3% | -4% | 0%
